A number with no mark means an inactive call.
Each compound was assayed on gramicidin D channels in DC22:1PC lipid vesicles (bilayer-modifying potency) (assay: initial Tl+ fluorescence quench rate relative to no-drug control (NormRate, gramicidin monomer-dimer shift) (ratio (fold of control)); higher = stronger bilayer-modifying effect (equilibrium shifted toward conducting dimers), active = 1.5 or more). Conditions: 10 µM; lipid concentration 50 µM; temperature: 25 °C.
Protocol: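 Stopped-flow fluorescence quench assay: ANTS-loaded DC22:1PC large unilamellar vesicles doped with gramicidin D (1:2000), 50 µM lipid, equilibrated 10 min with 10 µM drug (0.1% DMSO), mixed with Tl+ quench buffer at 25°C. Initial quench rate (Tl+ influx) was fitted with a modified stretched exponential and normalised to the no-drug control rate (NormRate); duplicates from two independent LUV preparations (triplicates for 7 drugs).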

Row | SMILES | initial Tl+ fluorescence quench rate
1 | CNC(=O)[C@@H]1Cc2c([nH]c3cc(Cl)ccc23)C2(CCN(CCc3ccccc3)CC2)N1 | 2.52 (active)
2 | CCCn1nnc(NC(=O)COc2ccc(C3CCCCC3)cc2)n1 | 2.51 (active)
3 | COc1cc(OC)cc(C(=O)NC[C@@H]2Cc3cc(Cl)cc(-c4ccncc4)c3O2)c1 | 2.47 (active)
4 | C[C@H]1CS(=O)(=O)CCN1/N=C/c1ccc([N+](=O)[O-])o1 | 1.02
5 | O=C(Nc1nc(-c2ccccn2)cs1)c1cncn1-c1ccccc1 | 1.1
6 | CC(C)(CN)c1nc(-c2ccc(Cl)c(O)c2)c(-c2ccnc(N)n2)[nH]1 | 1.15
7 | CC(=O)N1CCc2cc3nc(C)cc(C)c3cc21 | 1.09
8 | CCC(=O)Nc1ccccc1C(=O)Nc1ccccn1 | 1.12
9 | CC1=Nc2ccc(Cl)cc2[C@H](c2ccccc2)N1CCNC(=O)CN(C)C | 1.07
10 | CCCCc1ccc(NC(=O)Nc2ccc(O[C@H]3CCCC[C@@H]3N(C)c3ccccc3)c(F)c2)cc1 | 1.35
11 | O=C(OCc1ccccc1)N1CCC(c2cc(-c3ccncc3)c(-c3ccc(F)cc3)[nH]2)CC1 | 2.36 (active)
12 | CC(C)[C@H](NC(=O)Cc1cccc2ccccc12)C(=O)Nc1cccc(C#N)c1 | 1.74 (active)
13 | Cc1cc(NC(=O)c2ccc(Oc3ccc(Cl)cc3O)o2)no1 | 1.11
14 | CCOc1ccc(OCC(=O)Nc2cc(C)cc(C)c2)cc1 | 1.45
15 | Cc1cc(C)n(-c2ccc(NC(=O)C3CCN(Cc4cnc(C)s4)CC3)cc2)n1 | 1.01

From the supplement of paper PMC9948646
